Records with an inconclusive call do not appear. Active and inactive are the calls of the source. Calls come from the whole dose curve; as a rule, active = well fitted cell-killing curve with a large enough effect; inconclusive = small, poorly fitted or top-dose-only effect, or effect the other way; inactive = no such curve, though single readings can be large or run the other way.
What was measured:
[1] = Quantitative High-Throughput drug screen in 47 multiple myeloma cell lines against the NCATS MIPE library collection: MM1R_ATCC cell viability assay (AID 1918981); note: nearly all actives have a fitted effect of over 35% in size; note: potency is the fitted concentration of half-maximal effect
Summary of the method: (§1)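 Readout: median RLU from CellTiter-Glo after 5 min at room temperature. Preceding step was 48 h drug treatment of 500 cells/well at 37 °C, 5% CO2, with DMSO-only and media-only control wells.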

[2] = Quantitative High-Throughput drug screen in 47 multiple myeloma cell lines against the NCATS MIPE library collection: LP1_DSMZ cell viability assay (AID 1918982); note: nearly all actives have a fitted effect of over 35% in size
Summary of the method: as §1

[3] = Quantitative High-Throughput drug screen in 47 multiple myeloma cell lines against the NCATS MIPE library collection: KMS34_JCRB cell viability assay (AID 1918985); note: nearly all actives have a fitted effect of over 40% in size; note: potency is the fitted concentration of half-maximal effect
Summary of the method: as §1

[4] = Quantitative High-Throughput drug screen in 47 multiple myeloma cell lines against the NCATS MIPE library collection: OCIMY7_PLB cell viability assay (AID 1918987); conditions: OCI-MY7 myeloma viability, CellTiter-Glo ATP, 48 h; viability (% of DMSO): at 45.8 µM (top of the series); note: potency is the fitted concentration of half-maximal effect; nearly all actives have a fitted effect of over 65% in size
Summary of the method: as §1

[5] = Quantitative High-Throughput drug screen in 47 multiple myeloma cell lines against the NCATS MIPE library collection: OPM1_PLB cell viability assay (AID 1918989); note: nearly all actives have a fitted effect of over 40% in size; note: potency is the fitted concentration of half-maximal effect
Summary of the method: as §1

[6] = Quantitative High-Throughput drug screen in 47 multiple myeloma cell lines against the NCATS MIPE library collection: SKMM1_PLB cell viability assay (AID 1919863); conditions: SKMM1 myeloma viability, CellTiter-Glo ATP, 48 h; viability: stronger effect = lower value; note: nearly all actives have a fitted effect of over 35% in size; note: potency is the fitted concentration of half-maximal effect
Summary of the method: as §1

[7] = Quantitative High-Throughput drug screen in 47 multiple myeloma cell lines against the NCATS MIPE library collection: U266_ATCC cell viability assay (AID 1919864); note: potency is the fitted concentration of half-maximal effect; nearly all actives have a fitted effect of over 35% in size
Summary of the method: as §1

[8] = Quantitative High-Throughput drug screen in 47 multiple myeloma cell lines against the NCATS MIPE library collection: XG6_PLB cell viability assay (AID 1919865); note: nearly all actives have a fitted effect of over 40% in size; note: potency is the fitted concentration of half-maximal effect
Summary of the method: as §1

[9] = Quantitative High-Throughput drug screen in 47 multiple myeloma cell lines against the NCATS MIPE library collection: XG1_PLB cell viability assay (AID 1919866); note: nearly all actives have a fitted effect of over 35% in size; note: potency is the fitted concentration of half-maximal effect
Summary of the method: as §1

[10] = Quantitative High-Throughput drug screen in 47 multiple myeloma cell lines against the NCATS MIPE library collection: VP6_DJ cell viability assay (AID 1919867); note: potency is the fitted concentration of half-maximal effect; nearly all actives have a fitted effect of over 40% in size
Summary of the method: as §1

[11] = Quantitative High-Throughput drug screen in 47 multiple myeloma cell lines against the NCATS MIPE library collection: PE2_PLB cell viability assay (AID 1919869); note: nearly all actives have a fitted effect of over 35% in size; note: potency is the fitted concentration of half-maximal effect
Summary of the method: as §1

[12] = Quantitative High-Throughput drug screen in 47 multiple myeloma cell lines against the NCATS MIPE library collection: PCM6_Riken cell viability assay (AID 1919870); note: nearly all actives have a fitted effect of over 30% in size; note: potency is the fitted concentration of half-maximal effect
Summary of the method: as §1

[13] = Quantitative High-Throughput drug screen in 47 multiple myeloma cell lines against the NCATS MIPE library collection: OPM2_DSMZ cell viability assay (AID 1919872); note: nearly all actives have a fitted effect of over 30% in size; note: potency is the fitted concentration of half-maximal effect
Summary of the method: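 Luminescent ATP measurement with CellTiter-Glo gives viability, scaled between DMSO-only wells (100%) and media-only wells (0%). Cells, 500 per well, faced library compounds for 48 hours at 37C.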

[14] = Quantitative High-Throughput drug screen in 47 multiple myeloma cell lines against the NCATS MIPE library collection: KMS11_JCRBsus cell viability assay (AID 1919873); note: nearly all actives have a fitted effect of over 50% in size; note: potency is the fitted concentration of half-maximal effect
Summary of the method: as §1

[15] = Quantitative High-Throughput drug screen in 47 multiple myeloma cell lines against the NCATS MIPE library collection: KMS28BM_JCRB cell viability assay (AID 1919874); note: nearly all actives have a fitted effect of over 35% in size; note: potency is the fitted concentration of half-maximal effect
Summary of the method: as §1

[16] = Quantitative High-Throughput drug screen in 47 multiple myeloma cell lines against the NCATS MIPE library collection: KMS28PE_JCRB cell viability assay (AID 1918983)
Summary of the method: as §1

[17] = Quantitative High-Throughput drug screen in 47 multiple myeloma cell lines against the NCATS MIPE library collection: OCIMY5_PLB cell viability assay (AID 1918988); note: potency is the fitted concentration of half-maximal effect; nearly all actives have a fitted effect of over 65% in size
Summary of the method: as §1

[18] = Quantitative High-Throughput drug screen in 47 multiple myeloma cell lines against the NCATS MIPE library collection: L363_DSMZ cell viability assay (AID 1918984); note: nearly all actives have a fitted effect of over 40% in size; note: potency is the fitted concentration of half-maximal effect
Summary of the method: as §1

[19] = Quantitative High-Throughput drug screen in 47 multiple myeloma cell lines against the NCATS MIPE library collection: UTMC2_PLB cell viability assay (AID 1919868); conditions: CellTiter-Glo ATP luminescence, 48 h; viability (% of DMSO control): at 45.8 µM (top of the series); note: potency is the fitted concentration of half-maximal effect; nearly all actives have a fitted effect of over 55% in size
Summary of the method: as §1

[20] = Quantitative High-Throughput drug screen in 47 multiple myeloma cell lines against the NCATS MIPE library collection: RPMI8226_ATCC cell viability assay (AID 1919871); note: potency is the fitted concentration of half-maximal effect; nearly all actives have a fitted effect of over 30% in size
Summary of the method: as §1

CN(C)CC(=O)N1CCC(c2ccc(NC(=O)c3ncc(C#N)[nH]3)c(C3=CCCCC3)c2)CC1
inactive: Potency [2] | Potency [3] | viability [6] 127% | Potency [13]
active: Potency [1] 8.33 µM | Potency [4] 9.35 µM | Potency [5] 20.9 µM | Potency [7] 8.33 µM | Potency [8] 18.7 µM | Potency [9] 16.6 µM | Potency [10] 23.5 µM | Potency [11] 20.9 µM | Potency [12] 14.8 µM | Potency [14] 18.7 µM | Potency [15] 26.4 µM

N#Cc1cc(NC(=O)Nc2nnc(-c3ccncc3)s2)ccc1-c1cn[nH]c1
inactive: Potency [1] | Potency [2] | Potency [5] | Potency [11] | Potency [12] | Potency [13] | Potency [14] | Potency [15]
active: Potency [16] 16.6 µM | Potency [17] 14.8 µM

CC(C=CC=C(C)C=CC1=C(C)CCCC1(C)C)=CC=CC=C(C)C=CC=C(C)C=CC1=C(C)CCCC1(C)C
active: Potency [1] 16.6 µM | Potency [18] 16.6 µM | Potency [4] 2.09 µM | Potency [17] 9.35 µM | Potency [8] 5.26 µM | Potency [9] 16.6 µM | Potency [10] 23.5 µM | Potency [12] 23.5 µM
inactive: Potency [2] | Potency [5] | viability [6] 107% | Potency [13]

COc1cc(OC)c(NC(=O)Nc2cc(C)on2)cc1Cl
inactive: Potency [1] | Potency [2] | Potency [18] | Potency [3] | viability [6] 145% | Potency [8] | Potency [9] | Potency [11] | Potency [12] | Potency [13] | Potency [15]

COc1cc(OC)c(C=CS(=O)(=O)Cc2ccc(OC)c(NCC(=O)O)c2)c(OC)c1
active: Potency [1] 2.35 µM | Potency [16] 0.469 µM | Potency [18] 0.0469 µM | Potency [3] 0.209 µM | Potency [4] 0.264 µM | Potency [17] 0.59 µM | Potency [5] 0.332 µM | Potency [6] 0.235 µM | Potency [7] 0.526 µM | Potency [8] 0.833 µM | Potency [10] 0.372 µM | Potency [19] 0.166 µM | Potency [11] 0.469 µM | Potency [12] 0.418 µM | Potency [20] 1.66 µM | Potency [14] 0.0935 µM | Potency [15] 0.132 µM

NC(=O)Nc1cc(-c2ccc(CN3CCOCC3)cc2)sc1C(N)=O
active: Potency [1] 20.9 µM | Potency [16] 18.7 µM | Potency [18] 5.9 µM | Potency [3] 4.18 µM | Potency [4] 0.0833 µM | Potency [17] 0.0372 µM | Potency [5] 3.72 µM | Potency [6] 18.7 µM | Potency [7] 16.6 µM | Potency [8] 0.743 µM | Potency [10] 0.833 µM | Potency [11] 1.48 µM | Potency [12] 1.66 µM | Potency [20] 7.43 µM | Potency [13] 14.8 µM | Potency [14] 11.8 µM

Reference: PubChem BioAssay (NCATS)
